The nature of assay [1]: qHTS RealTime-Glo MT Cell Viability Assay in HepG2 cells - 40 hour (AID 1224870). Further: nearly all actives have a fitted effect of over 50% in size. The method in brief: (§1)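 Real-time viability: cells seeded at 600 per well together with NanoLuc and cell-permeant prosubstrate, compounds added after 5 h incubation. Luminescence tracked at 0, 8, 16, 24, 32 and 40 h of exposure.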
(Quantitative high-throughput screening tests each substance at several concentrations.)

A short description of assay [2]: A CellTox Green Cytotoxicity Assay to monitor cytotoxicity in HEK293 cells - 40 hour (AID 1224871). Further: nearly all actives have a fitted effect of over 45% in size. The method in brief: (§2)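 Read-out: fluorescence of a cell-impermeant cyanine dye staining DNA of dead cells, proportional to cytotoxicity. HEK293, 600 cells/well with reagent, compound (23 nL DMSO) added after 5 h; reads at 0, 8, 16, 24, 32, 40 h.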
The nature of assay [3]: qHTS RealTime-Glo MT Cell Viability Assay in HEK293 cells - 16 hour (AID 1224872). Further: nearly all actives have a fitted effect of over 50% in size. Further: potency means the concentration at half of the fitted maximal effect. The method in brief: (§3)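 Assay medium contained NanoLuc luciferase plus cell-permeant prosubstrate, added with HEK293 cells at 600 cells/well. After 5 h at 37 C/5% CO2 compounds were added; plates stayed at 37 C for 40 h with serial luminescence reads.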
The nature of assay [4]: qHTS RealTime-Glo MT Cell Viability Assay in HepG2 cells - 8 hour (AID 1224873). Further: nearly all actives have a fitted effect of over 55% in size. The procedure, abridged:
as §1

Assay [5] in a line: qHTS RealTime-Glo MT Cell Viability Assay in HEK293 cells - 40 hour (AID 1224874). Further: nearly all actives have a fitted effect of over 50% in size. Further: potency means the concentration at half of the fitted maximal effect. The following applies: RealTime-Glo luminescence; max response: stronger effect = lower value. The method in brief:
(§4)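 Luminescence readout at each listed time point; HEK293, 600 cells/well, RealTime-Glo MT reagent added with cells; compounds pinned (23 nL in DMSO) after 5 h at 37 C; continuous culture at 37 C.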

Assay [6] in a line: A CellTox Green Cytotoxicity Assay to monitor cytotoxicity in HEK293 cells - 24 hour (AID 1224875). Further: series mostly up to about 77 µM; nearly all actives have a fitted effect of over 45% in size. The procedure, abridged: as §2
Assay [7] can be described thus: A CellTox Green Cytotoxicity Assay to monitor cytotoxicity in HepG2 cells - 16 hour (AID 1224876). Further: nearly all actives have a fitted effect of over 45% in size. The procedure, abridged:
(§5)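 HepG2, 600 cells/well premixed w/ CellTox Green; 5 h settle, 37 C/5% CO2; pintool cpd add (DMSO); 37 C, 40 h; fluorescence read at 0, 8, 16, 24, 32, 40 h.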

A short description of assay [8]: qHTS RealTime-Glo MT Cell Viability Assay in HepG2 cells - 32 hour (AID 1224877). Further: nearly all actives have a fitted effect of over 55% in size. The method in brief:
(§6)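 qHTS, HepG2, 600 cells/well, RealTime-Glo (NanoLuc + prosubstrate) added with cells; 5 h preincubation; DMSO compound addition; 37 C; luminescence at 0/8/16/24/32/40 h.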

Assay [9] can be described thus: A CellTox Green Cytotoxicity Assay to monitor cytotoxicity in HepG2 cells - 24 hour (AID 1224878). Further: nearly all actives have a fitted effect of over 45% in size. The procedure, abridged:
as §5

Assay [10] in a line: A CellTox Green Cytotoxicity Assay to monitor cytotoxicity in HepG2 cells - 40 hour (AID 1224879). Further: nearly all actives have a fitted effect of over 40% in size. The procedure, abridged: as §5
A short description of assay [11]: A CellTox Green Cytotoxicity Assay to monitor cytotoxicity in HEK293 cells - 32 hour (AID 1224881). Further: nearly all actives have a fitted effect of over 40% in size. The procedure, abridged:
as §2

Assay [12] in a line: A CellTox Green Cytotoxicity Assay to monitor cytotoxicity in HepG2 cells - 0 hour (AID 1224882). Further: nearly all actives have a fitted effect of over 35% in size. The method in brief:
as §5

Assay [13] in a line: A CellTox Green Cytotoxicity Assay to monitor cytotoxicity in HepG2 cells - 32 hour (AID 1224883). Further: nearly all actives have a fitted effect of over 50% in size. The procedure, abridged:
as §5

Assay [14] can be described thus: A CellTox Green Cytotoxicity Assay to monitor cytotoxicity in HEK293 cells - 8 hour (AID 1224884). Further: nearly all actives have a fitted effect of over 35% in size. The method in brief:
as §2

Assay [15] in a line: qHTS RealTime-Glo MT Cell Viability Assay in HepG2 cells - 16 hour (AID 1224885). Further: nearly all actives have a fitted effect of over 50% in size. The method in brief: as §6
The nature of assay [16]: qHTS RealTime-Glo MT Cell Viability Assay in HEK293 cells - 24 hour (AID 1224886). Further: nearly all actives have a fitted effect of over 50% in size. Further: potency means the concentration at half of the fitted maximal effect. The method in brief:
as §3

A short description of assay [17]: qHTS RealTime-Glo MT Cell Viability Assay in HEK293 cells - 8 hour (AID 1224887). Further: nearly all actives have a fitted effect of over 50% in size. Further: potency means the concentration at half of the fitted maximal effect. The procedure, abridged: as §4
The nature of assay [18]: A CellTox Green Cytotoxicity Assay to monitor cytotoxicity in HEK293 cells - 16 hour (AID 1224888). Further: nearly all actives have a fitted effect of over 35% in size. The procedure, abridged: as §2
Assay [19] in a line: qHTS RealTime-Glo MT Cell Viability Assay in HepG2 cells - 0 hour (AID 1224889). Further: nearly all actives have a fitted effect of over 50% in size. The procedure, abridged:
as §6

Assay [20] is described as follows: qHTS RealTime-Glo MT Cell Viability Assay in HEK293 cells - 0 hour (AID 1224880). The method in brief:
as §4

Unmarked numbers belong to inactive results. Inconclusive results are not listed. The source made the active and inactive calls. The call rests on the fitted dose curve; in most records, active means well fitted curve in the direction sought with a large enough effect in the repeat runs; inconclusive means weak or mixed curves; inactive means no such curve, though single readings can be large; an effect the other way counts as inactive or inconclusive.

Here are results for 14 compounds from PubChem BioAssay (Tox21).
On the % scale 0 is the no-effect control and ±100 the full control effect.

Regarding `COc1nc(C)nc(N)n1`, the Potency result in assay [1], in [2], in [3], in assay [6], in assay [7] and in [8] was “inactive” each time. Further, the Potency entry in assay [9], in [10], in assay [11], in assay [12], in assay [13] and in [14] was “inactive” each time. In addition, the Potency result in [16], in assay [17], in [18] and in assay [19] was “inactive” each time. For the same compound, the result in assay [4] and in [15] was inactive. Also, the max response in assay [5] was -1.44%.

On to `CC(C)COC(=O)c1ccccc1O`, for which the Potency result in [1], in [2], in assay [3], in assay [6], in assay [7] and in assay [9] was “inactive” each time. The Potency result in assay [10], in [11], in assay [13], in assay [14], in assay [16] and in assay [17] was “inactive” in each case. The Potency result in assay [18] is “inactive”. Also, the outcome in assay [4], in [20] and in assay [15] was inactive. In addition, in assay [5], the max response was 7.83%.

Consider `CCCCC1CCCCC(=O)O1` (centres undefined), for which the Potency result in [1], in [2], in assay [3], in assay [6], in assay [7] and in assay [8] was “inactive” throughout. Besides, the Potency entry in [9], in assay [10], in assay [11], in [13], in [14] and in assay [16] was “inactive” throughout. Moreover, the Potency result in assay [17], in assay [18] and in assay [19] was “inactive” each time. For the same compound, the result in assay [4], in assay [20] and in assay [15] was inactive. For the same compound, in assay [5], the max response was 13.6%.

`O=C(O)c1cccc(C(=O)O)n1`: the Potency result in [1], in assay [2], in assay [3], in [6], in assay [7] and in [8] was “inactive” each time. For the same compound, the Potency result in assay [9], in [10], in [11], in assay [13], in assay [14] and in [16] was “inactive” each time. In addition, the Potency entry in assay [17] and in assay [18] was “inactive” in each case. For the same compound, the compound was classed as inactive in assay [4], in [20] and in assay [15]. Also, the max response in assay [5] was -0.906%.

Consider `CC(C)=CCC/C(C)=C/C(=O)O`, for which the Potency result in assay [1], in assay [2], in assay [3], in [6], in [7] and in [8] was “inactive” in each case. Besides, the Potency result in assay [11], in assay [12], in [14], in assay [16] and in assay [17] was “inactive” throughout. The call in assay [4] and in assay [15] was inactive. The max response in assay [5] is 0.0826%.

As to `CCCCCCC(=O)OCC`, the Potency entry in [1], in assay [2], in assay [3], in assay [6], in [7] and in assay [9] was “inactive” each time. Besides, the Potency result in assay [10], in assay [11], in [12], in [13], in assay [14] and in assay [16] was “inactive” each time. The Potency result in assay [17], in [18] and in assay [19] was “inactive” in each case. Also, the compound was called inactive in [4], in assay [20] and in assay [15]. In addition, the max response in assay [5] is 14.5%.

Take `CO[Si](OC)(OC)OC`: the Potency entry in assay [1], in [2], in assay [3], in assay [6], in assay [7] and in assay [8] was “inactive” each time. The Potency entry in assay [9], in assay [10], in [11], in assay [12], in [13] and in [14] was “inactive” each time. Also, the Potency entry in assay [16], in assay [17], in assay [18] and in assay [19] was “inactive” in each case. In addition, the outcome in [4] and in [15] was inactive. Also, the max response in assay [5] is 16.8%.

Regarding `Nc1ccc2cc(S(=O)(=O)O)ccc2c1`, the Potency entry in assay [1], in assay [2], in assay [3], in assay [6], in assay [7] and in assay [8] was “inactive” each time. Further, the Potency result in [9], in assay [10], in assay [11], in [12], in assay [13] and in [14] was “inactive” throughout. The Potency result in assay [16], in assay [17], in assay [18] and in [19] was “inactive” throughout. Also, the result in assay [4] and in [15] was inactive. For the same compound, the max response in [5] was -14%.

As for `CCn1c(=O)c2c(nc(/C=C/c3ccc(OC)c(OC)c3)n2C)n(CC)c1=O`, the Potency entry in assay [1], in assay [2], in assay [6], in assay [7], in assay [8] and in [9] was “inactive” throughout. For the same compound, the Potency entry in [10], in assay [11], in assay [13], in assay [14] and in [18] was “inactive” each time. Besides, the Potency in [3] is 1.69 µM (active); in assay [5] it was 1.69 µM (active); in assay [16], 1.69 µM (active); in assay [17], 1.51 µM (active). The result in assay [4], in assay [20] and in assay [15] was inactive.

With `CN1[C@@H]2CC[C@H]1CC(NC(=O)n1c(=O)[nH]c3ccccc31)C2` (some centres undefined), the Potency result in assay [1], in assay [2], in assay [3], in [6], in assay [7] and in assay [8] was “inactive” each time. The Potency entry in assay [9], in [10], in [11], in assay [12], in [13] and in assay [14] was “inactive” in each case. Besides, the Potency result in assay [16], in assay [17] and in [18] was “inactive” throughout. Further, the compound was classed as inactive in [4] and in [15]. For the same compound, in assay [5], the max response was -2.86%.

For the compound `CCN1CCCC(OC(=O)C(c2ccccc2)c2ccccc2)C1` (centres undefined), the Potency result in assay [1], in assay [2], in [3], in assay [6], in assay [7] and in assay [9] was “inactive” in each case. Moreover, the Potency entry in assay [10], in assay [11], in assay [12], in assay [13], in assay [14] and in assay [16] was “inactive” each time. In addition, the Potency entry in assay [17] and in [18] was “inactive” throughout. Moreover, the compound was called inactive in assay [4], in [20] and in assay [15]. In assay [5], the max response was 14.8%.

As to `O=C(O)/C=C/c1ccc(Cn2ccnc2)cc1`, the Potency entry in [1], in assay [2], in assay [3], in [6], in [7] and in assay [9] was “inactive” throughout. In addition, the Potency result in [10], in [11], in assay [13], in [14], in [16] and in assay [17] was “inactive” in each case. For the same compound, the Potency entry in assay [18] and in assay [19] was “inactive” throughout. Moreover, the compound was called inactive in assay [4] and in assay [20]. The max response in assay [5] is 2.89%.

Consider `CC(C)c1cccc(O)c1`, for which the Potency result in [1], in assay [2], in [3], in [7], in assay [8] and in assay [11] was “inactive” in each case. Moreover, the Potency entry in [12], in assay [14], in [16], in [17] and in [19] was “inactive” each time. For the same compound, the call in assay [4], in [20] and in assay [15] was inactive. In addition, the max response in assay [5] is 1.56%.

With `CCCCCCCCCCCl`, the Potency entry in assay [1], in [2], in [3], in [7], in assay [8] and in [9] was “inactive” in each case. Further, the Potency result in assay [10], in assay [11], in assay [12], in assay [13], in [14] and in assay [16] was “inactive” throughout. Also, the Potency result in assay [17], in assay [18] and in assay [19] was “inactive” throughout. Also, the result in assay [4], in assay [20] and in [15] was inactive. In addition, the max response in [5] is 6.94%.
